NPC1 promoter act: qHTS Assay for NPC1 Promoter Activators | Huh7 NPC1 promoter luciferase reporter, 24 h | Potency, µM (titrated, usually from 9.22 µM), without a hit: top-dose activation, actives largely listed as activators | 320,000 tested, 2.4% active; note: % of control where 0% means no effect; nearly all actives have a fitted effect of over 60% in size
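NPC1 promoter–luciferase Huh7 cells; 24 h compound; luminescence.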
ELG1 genotox: qHTS screen for small molecules that induce genotoxicity in human embryonic kidney (HEK293T) cells expressing luciferase-tagged ELG1; HEK293T ELG1-luciferase reporter, luminescence, 16 h; Potency, µM (doses to about 46 µM), without a hit: at the highest dose activity change, positive = activation, most hits filed as activators; 330,000 tested, 1.3% active; note: % of control where 0% means no effect; nearly all actives have a fitted effect of over 60% in size
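Step 1: seed 2,000 HEK293T ELG1-luciferase cells per well. Step 2: add compound or DMSO, incubate 16 hr at 37 °C. Step 3: ONE-Glo, 30 min at room temperature, read luminescence.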
SMN2 splice up: qHTS Assay for Enhancers of SMN2 Splice Variant Expression | 210,000 tested, 2.8% active | HEK293 SMN2-luciferase splicing reporter, luminescence, 30-36 h | Potency, µM (doses to about 46.1 µM), for inactives: top-dose activity change, positive = activation, most hits filed as activators; note: % of control where 0% means no effect; nearly all actives have a fitted effect of over 55% in size
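qHTS luciferase splicing reporter: luminescence rises when SMN2 exon 7 is included in transfected HEK293 cells. Compound exposure lasted 30-36 h at 37C, with 4.5 mM final sodium butyrate as control, followed by a ONE-Glo read.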
FLuc counter: qHTS profiling assay for firefly luciferase inhibitor/activator using purifed enzyme and Km concentrations of substrates (counterscreen for miR-21 project). 360,000 tested, 6.9% active. purified FLuc, Km substrates, luminescence inhibition. AID 588342, 2011. Luciferin 4-monooxygenase (Photinus pyralis), P08659. Potency, µM (series often up to 57.5 µM), inactives show at the top dose activity change, negative = inhibition, hits mostly inhibitors;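 note: plate controls were vehicle for no effect and reference inhibitor for full effect; nearly all actives have a fitted effect of over 55% in size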
Target sequence (P08659 whole entry, looked up): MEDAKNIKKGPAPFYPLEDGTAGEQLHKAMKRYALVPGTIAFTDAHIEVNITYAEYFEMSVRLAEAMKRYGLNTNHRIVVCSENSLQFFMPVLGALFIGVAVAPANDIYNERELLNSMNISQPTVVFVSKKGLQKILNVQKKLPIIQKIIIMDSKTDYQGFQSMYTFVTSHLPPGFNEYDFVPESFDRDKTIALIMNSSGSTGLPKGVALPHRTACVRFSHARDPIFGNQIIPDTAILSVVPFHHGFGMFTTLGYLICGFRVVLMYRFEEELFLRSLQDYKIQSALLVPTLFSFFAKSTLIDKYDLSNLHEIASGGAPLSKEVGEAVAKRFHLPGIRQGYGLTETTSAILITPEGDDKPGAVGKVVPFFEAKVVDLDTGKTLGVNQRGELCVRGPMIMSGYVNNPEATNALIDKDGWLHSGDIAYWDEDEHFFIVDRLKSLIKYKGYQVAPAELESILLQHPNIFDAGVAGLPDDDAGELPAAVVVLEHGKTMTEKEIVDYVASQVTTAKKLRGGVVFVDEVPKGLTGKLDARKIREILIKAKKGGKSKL
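Purified P. pyralis luciferase, 10 nM final, with Km-level 10 uM D-luciferin and 10 uM ATP in 50 mM Tris acetate pH 7.5, 10 mM Mg acetate, 0.01% Tween-20, 0.05% BSA; 6-point qHTS titration about 60 µM downward; luminescence read.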
Rab9 prom act: qHTS Assay for Rab9 Promoter Activators | Huh7 Rab9 promoter-luciferase reporter, luminescence, 24 h | Potency, µM (top dose mostly 9.22 µM), inactives show at the highest dose activation, negative = inhibition, hits mostly activators | 320,000 tested, 2.8% active; note: % of control where 0% means no effect; nearly all actives have a fitted effect of over 60% in size
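Rab9 promoter-driven luciferase in stably transfected Huh7 cells; 1500 cells/well rested 2 h, exposed to compound in DMSO for 24 h at 37 °C, 5% CO2. Luminescence read 10 min after adding luciferase reagent at ambient temperature.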
Luc counter: Counterscreen for Luciferase (Kinase-Glo TM) Inhibition; Luciferin 4-monooxygenase (Photuris pensylvanica), Q27757; Kinase-Glo luciferase, ATP luminescence, 8 min; Potency, µM (series often up to 38.3 µM), inactives show at the highest dose activity change, negative = inhibition, actives largely listed as inhibitors; 200,000 tested, 0.28% active; AID 1379, 2008; note: % is set by controls: 0 for no effect and ±100 for the full control effect; nearly all actives have a fitted effect of over 60% in size
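Light output from Kinase-Glo luciferase with luciferin and 10 uM ATP in 50 mM imidazole pH 7.2, KCl, MgCl2, Tween 20, BSA; compound pin-delivered, 8-min ambient incubation, then luminescence read.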
Active calls of the source: *; ? = inconclusive; / = no result given; [ ] = dose if it differs, or a comment. Shown are actives, neighbours in structure and some others; about 7.5% of the full set was active somewhere. Calls come from the whole dose curve; as a rule, active = well fitted curve in the direction sought with a large enough effect; inconclusive = small, poorly fitted or top-dose-only effect, or another doubt; inactive = no such curve, though single readings can be large; an effect the other way counts as inactive or inconclusive. Potency is the fitted concentration of half-maximal effect.

SMILES	NPC1 promoter act	ELG1 genotox	SMN2 splice up	FLuc counter	Rab9 prom act	Luc counter
COc1ccc(C2CC(=O)c3c([nH]c(C(=O)OC4CCCCCC4)c3C)C2)cc1OC (stereo unspecified)	/	/	-19.1%	5.5%	/	/
Brc1ccc(-c2nc(-c3ccncc3)no2)cc1	2.24µM*	?	/	2.39µM*	3.16µM*	/
CCc1nnc(NC(=O)c2sc3nc4c(cc3c2N)CCCCCC4)s1	?	?	12.6µM*	4.78µM*	2.82µM*	1.5%
CN(C)CCCNc1c2c(nc3cc(-c4cccc(F)c4)nn13)CCC2	-4.3%	3.6%	/	0.6%	-1.7%	0.3%
Cc1nc2ccc(NC(=O)COc3ccccc3F)cc2s1	26.1%	?	?	?	?	-3.9%
CCCN(CCC)C(=O)c1nn(C)c2c1CSc1ccccc1-2	/	/	/	-1.6%	/	/
CCN(CCn1cccn1)C(=O)CCc1nnc(C2(c3ccc(Cl)cc3)CCC2)o1	28.2%	17.7%	/	16.9µM*	?	-2.5%
CCC(=O)Oc1ccc(C(=O)Nc2ccc([N+](=O)[O-])cc2)cc1	2.82µM*	9.0%	14.1µM*	-11.4%	?	-1.1%
N#CCSc1ncccc1-c1nc2ccccc2[nH]1	3.3%	0.2%	-14.5%	-15.5%	15.0%	1.2%
Cc1ccc(NC(=O)CSc2nsc(SCC(=O)Nc3ccc(C)cc3C)c2C#N)c(C)c1	-6.3%	7.2%	/	3.6%	-5.1%	/
COc1ccccc1CNC(=O)C(=O)NCC(c1cccs1)S(=O)(=O)c1ccc(F)cc1 (stereo unspecified)	/	/	/	2.4%	/	/
Fc1cccc(Cl)c1CNCCSc1nnnn1-c1ccccc1	/	/	-13.8%	-10.7%	/	/
COc1ccc2nc(Cl)c(/C=N/Nc3ccccn3)cc2c1	27.8%	?	?	0.536µM*	?	-23.3%
c1ccc(COc2ccc(OCCCN3CCCCC3)cc2)cc1	?	7.94µM*	?	13.5µM*	3.16µM*	-5.2%
CCc1nnc(NC(=O)c2sc3nc4c(cc3c2N)CCCCC4)s1	2.24µM*	?	8.91µM*	1.69µM*	1.58µM*	-1.1%
Cc1ccc(NC(=O)C2CCCN(C(=O)c3ccc(Cl)cc3)C2)cc1C (stereo unspecified)	15.5%	8.8%	-14.7%	26.9µM*	?	5.7%
Cc1cc(C(=O)CN2C(=O)NC3(CCCCC3)C2=O)c(C)n1Cc1ccco1	2.24µM*	6.51µM*	11.2µM*	7.57µM*	1.41µM*	1.3%
CCn1cc(C(=O)NCc2ccc(Cl)cc2)c(=O)c2cc(S(=O)(=O)N(C)C3CCCCC3)ccc21	/	/	-1.5%	-6.7%	/	/
C=CCn1c(SCC(=O)Nc2ccccc2C)nnc1-c1ccncc1	0.8%	-1.6%	4.5%	0.1%	3.6%	-2.7%
CC(C)OCCCn1c(=O)c2ccccc2n2c(-c3ccc(F)cc3)nnc12	/	/	/	-5.8%	/	/
COc1cccc(C(=O)Nc2ccc(-c3nc4ccc(C)cc4s3)cc2)c1OC	/	/	/	-0.6%	/	/
COc1cc(/C=N/NC(=O)CCn2nnc3ccccc32)ccc1O	1.2%	3.7%	9.3%	15.1µM*	2.4%	0.5%
NC(=O)CSc1ncc2c(n1)-c1ccccc1N(Cc1cccc(F)c1)S2(=O)=O	/	/	/	-2.0%	/	/
O=C(Nc1cc2c(cc1Cl)OCCO2)c1ccco1	?	24.8%	12.6µM*	19µM*	?	-3.3%
O=S(=O)(Cc1ccccc1)c1ccccc1-c1nnc(-c2ccccc2)o1	-0.9%	0.2%	-3.1%	4.4%	-2.3%	8.6%
SMILES	NPC1 promoter act	ELG1 genotox	SMN2 splice up	FLuc counter	Rab9 prom act	Luc counter
Cc1ccc(NC(=O)c2ccc(OC(=O)COc3cccc(Cl)c3)cc2)cc1	2.82µM*	?	25.1µM*	?	2.82µM*	2.6%
O=C(NCC(O)c1ccc2ccccc2c1)c1c(F)cccc1F (stereo unspecified)	-2.5%	-6.7%	/	-0.7%	-13.1%	/
O=C(NCCS(=O)(=O)N1CCN(c2cccc(Cl)c2)CC1)C(c1ccccc1)c1ccccc1	/	/	/	-0.2%	/	/
Clc1ccccc1-c1nc(-c2ccncc2)no1	3.98µM*	10.3µM*	?	6.75µM*	1.26µM*	-8.0%[7.66 µM]
C/C(=N\OCC(=O)OCC(=O)NC(=O)c1ccccc1)c1ccc2c(c1)OCO2	0.1%	11.9%	/	-3.1%	-4.9%	/
CC(C)Oc1ccc(C(=O)N(Cc2ccc(N(C)C)cc2)Cc2ccco2)cc1	/	/	-8.7%	?	/	/
CN1C(=O)/C(=C\C=C2/CCCN2C)N(C)C1=S	25.3%	?	?	?	?	-12.1%
COc1ccc2c(Cl)c(C(=O)NCC3CCCO3)sc2c1Cl (stereo unspecified)	4.0%	2.0%	/	-8.9%	22.4%	2.1%
Cc1ccc(C(=O)Nc2ccccc2Cl)cc1	3.16µM*	?	/	6.75µM*	1.58µM*	/
CC(C)(C)c1ccc(C(=O)Nc2nnc3n2CCS3)cc1	/	/	/	6.01µM*	/	/
O=C(CS(=O)(=O)c1ccccc1)c1ccc2c(c1)OCCO2	2.82µM*	?	-11.0%	6.01µM*	2.82µM*	10µM*
CC(C)Cn1c(C23CC4CC(CC(C4)C2)C3)n[nH]c1=S	-6.2%	-2.2%	/	1.8%	-2.3%	/
CCOC(=O)c1c(C)[nH]c(C)c1C(=O)COC(=O)c1nc2nccc(C)n2n1	-6.6%	0.5%	16.9%	-1.5%	1.0%	1.9%
COc1cc(NC(=O)CCc2c(C)nc3nc(-c4cc(OC)cc(OC)c4)nn3c2C)cc(OC)c1	/	/	-0.1%	-5.8%	/	/
Cn1c(CNC2CCCCC2)nc2ccccc21	1.0%	-1.4%	0.4%	3.6%	-2.2%	-3.4%
Cn1c(CNc2ccc(Br)cc2)nc2ccccc21	1.58µM*	?	/	2.69µM*	2.82µM*	/
Cc1cc2nc(-c3cccnc3SCC(=O)NCc3ccco3)[nH]c2cc1C	3.98µM*	?	12.6µM*	0.953µM*	3.16µM*	11.2µM*
CCOc1ccccc1Nc1ncnc2c1cnn2-c1ccc(C)cc1	/	/	/	15.1µM*	/	/
O=C(CN1C(=O)S/C(=C\C=C\c2ccccc2)C1=O)N1CCCCC1	-5.0%	7.6%	/	?	9.0%	/
CC(=O)N1N=C(c2cccc(NS(C)(=O)=O)c2)CC1c1ccc2c(c1)OCO2 (stereo unspecified)	17.9%	-0.3%	/	?	14.5%	/
Cc1cc2ncc(-c3cccc(Cl)c3)cn2n1	?	9.5%	?	?	?	-4.6%
CCOC(=O)COc1ccc(Br)cc1/C=C1\SC(N)=NC1=O	0.4%	2.6%	/	0.3%	7.0%	/
Cc1cc(C)cc(NC(=O)C2CCN(S(=O)(=O)c3cccc(-c4noc(C)n4)c3)CC2)c1	/	/	/	-13.1%	/	/

Bioassay records from PubChem BioAssay.
